# According to PubChem BioAssay (NCATS):
# Records with an inconclusive call do not appear. Entries that show only a call come without a potency. A number with no mark means an inactive call. Activity calls are given as the source filed them. Calls follow the shape of the dose curve; as a rule, active = well fitted inhibition curve with a large enough effect; inconclusive = small, poorly fitted or top-dose-only effect; inactive = no such curve, though single readings can be large or run the other way. Where a SMILES comes first, the peptide text is derived from it. Bridges are numbered along the chain shown (N, C = ends). [ ]: non-standard residue; d: D form. NMeY = CN[CH](Cc1ccc(O)cc1)C(=O)O
# Legend:
# [1] = test system: Zika virus NS2B-NS3 protease (unlinked complex); experiment: Primary screen GU Rhodamine qHTS for Zika virus inhibitors: Unlinked NS2B-NS3 protease assay (AID 1347159); also: nearly all actives have a fitted effect of over 60% in size
# Method in brief: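 A qHTS format was used, with compound concentrations ranging up to 114 microM. Each compound was preincubated with 25 nM NS2B-NS3 protease, and the substrate was then added at 1.5 microM. Curves were fitted with a 4-parameter Hill model.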
# [2] = test system: Zika virus NS2B-NS3 protease (linked construct); experiment: Primary screen NINDS Rhodamine qHTS for Zika virus inhibitors (AID 1347160); also: nearly all actives have a fitted effect of over 55% in size
# Method in brief: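 Kinetic fluorescence (Ex 480 nm, Em 540 nm) over 15 min with 1.5 microM Rhodamine110 peptide and 25 nM linked protease.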
# Potency is read from the fitted curve at half-maximal effect.
smiles,measurement,setting,value
Cc1c2cc(c(C(=O)O)c1C)OC1OC(C(O)C(O)C1O)C(O)C(O)C1OC(O2)C(O)C(O)C1O (stereo not given),Potency,[1],inactive
same,Potency,[2],inactive
C[C@@H]1O[C@@H](O[C@H]2[C@H](O)[C@@H](O[C@@H]3O[C@H](CO)[C@@H](O)[C@H](O[C@@H]4O[C@H](CO)[C@@H](O)[C@H](O)[C@H]4O)[C@H]3O)[C@H](O[C@H]3CC[C@@]4(C)C(=CC[C@@H]5C4CC[C@@]4(C)C5C[C@@H]5OC6(CC[C@@](C)(CO[C@@H]7O[C@H](CO)[C@@H](O)[C@H](O)[C@H]7O)O6)[C@@H](C)[C@@H]54)C3)O[C@@H]2CO)[C@H](O)[C@H](O)[C@H]1O (stereo not given in full),"activity change, negative = inhibition",[1],33% [at 19.1 µM]
same,outcome,[2],inactive [at 10.7 µM]
COc1cccc(C(=O)N2CCN(C(=O)COc3cccc(C)c3)CC2)c1OC,Potency,[1],inactive
same,Potency,[2],inactive
OC1CCC(Nc2ncc3nc(Nc4c(F)cc(F)cc4F)n([C@H]4CCOC4)c3n2)CC1 (stereo not given in full),Potency,[1],inactive
same,Potency,[2],inactive
CCC1C(=O)OC23C=C[C@@H]4C(C(=O)O)=CO[C@H](O[C@@H]12)[C@@H]43 (stereo not given in full),Potency,[1],inactive
same,Potency,[2],inactive
O=C(c1cccc(Cl)c1F)N1CCN(Cc2cccc(Nc3nccs3)n2)CC1,Potency,[1],inactive
same,Potency,[2],inactive
C=C1C(=O)O[C@@H]2[C@H]1CCC(C)=C1CCC(=O)O[C@]12C,Potency,[1],inactive
same,Potency,[2],inactive
C=C1C(=O)O[C@H](CCC)[C@H]1C(=O)O,Potency,[1],inactive
same,Potency,[2],inactive
CC(C)=CCC[C@](C)(O[C@@H]1O[C@H](CO)[C@@H](O)[C@H](O)[C@H]1O)[C@H]1CC[C@]2(C)[C@@H]1[C@H](O)CC1[C@@]3(C)CC[C@H](O)C(C)(C)C3[C@@H](O[C@@H]3O[C@H](CO)[C@@H](O)[C@H](O)[C@H]3O[C@@H]3OC[C@@H](O)[C@H](O)[C@H]3O)C[C@]12C (stereo not given in full),Potency,[1],inactive
same,Potency,[2],inactive
C[C@H](NC(c1cccc(C[P+](=O)O)c1)[C@H](C)O)c1ccc(Cl)c(Cl)c1 (stereo not given in full),Potency,[1],inactive
same,Potency,[2],inactive
CC(C)c1cc(C(=O)N2CC[C@H](NC(=O)C3CC3)C2)n[nH]1,Potency,[1],inactive
same,Potency,[2],inactive
CC1(C)CC[C@]2(C(=O)O[C@@H]3O[C@H](CO)[C@@H](O)[C@H](O)[C@H]3O)CC[C@]3(C)C(=CCC4[C@@]5(C)C[C@@H](O)[C@H](O)C(C)(C)C5[C@H](O)C[C@]43C)[C@@H]2[C@@H]1O (stereo not given in full),Potency,[1],inactive
same,Potency,[2],inactive
CC(C)(C(=O)NCC(F)(F)C(F)(F)F)C(=O)NC1C(=O)Nc2ccccc2-c2ccccc21 (stereo not given),Potency,[1],inactive
same,Potency,[2],inactive
C[C@@H]1O[C@@H](OC[C@H]2O[C@@H](Oc3cc(O)cc4c3C(=O)C(O)(Cc3ccc(O)cc3)O4)[C@H](O)[C@@H](O)[C@@H]2O)[C@H](O)[C@H](O)[C@H]1O (stereo not given in full),Potency,[1],inactive
same,Potency,[2],inactive
CC(=O)OC[C@@]12C(=O)C[C@@H](C)[C@]3(C[C@@H](c4ccoc4)O[C@H]3OC(C)=O)[C@H]1CCC[C@]21CO1,Potency,[1],inactive
same,Potency,[2],inactive
Cc1cc(NC(=O)Nc2ccc(F)c(F)c2)n(-c2ccccc2)n1,Potency,[1],inactive
same,Potency,[2],inactive
CC1C(=O)CC2C3CCC(C(=O)O)C12CC3(C)CO (stereo not given),Potency,[1],inactive
same,Potency,[2],inactive
CCN(Cc1cccnc1)C(=O)CN(c1ccc(OC)nc1)S(=O)(=O)c1ccccc1C,Potency,[1],inactive
same,Potency,[2],inactive
CC1=C2C(O)C(=O)OC(c3ccoc3)C2(C)CCC1O (stereo not given),Potency,[1],inactive
same,Potency,[2],inactive
Cc1ccc(S(=O)(=O)Cc2nc(-c3ccc(C(=O)NCc4cccnc4)cc3)oc2C)cc1,Potency,[1],inactive
same,Potency,[2],inactive
O=C1N=C(N2CCOCC2)CN1c1ccc(Cl)cc1,Potency,[1],inactive
same,Potency,[2],inactive
CC(C)=CC/C=C(\C)[C@H]1CC[C@]2(C)[C@@H]1[C@H](O)C[C@@H]1[C@@]3(C)CC[C@H](O)C(C)(C)[C@@H]3[C@@H](O[C@@H]3O[C@H](CO)[C@@H](O)[C@H](O)[C@H]3O)C[C@]12C,Potency,[1],inactive
same,Potency,[2],inactive
Cc1cc(OCc2nc(-c3ccccc3Cl)cs2)ccc1OCC(=O)O,Potency,[1],12.6 µM (active)
same,Potency,[2],14.1 µM (active)
COC(=O)CCSCc1ccc(-c2onc(C)c2NC(=O)OC(C)c2ccccc2Cl)cc1 (stereo not given),Potency,[1],inactive
same,Potency,[2],inactive
Cn1cc(S(=O)(=O)c2ccc(Cl)cc2)c2cccc(N3CCNCC3)c21,Potency,[1],inactive
same,Potency,[2],inactive
CC1OC2OC(=O)C3(C)CC4=C(CO)C5=C(CC(=O)C4(C)C(C1=O)C23)C(C)(C)OC(=O)C5 (stereo not given),Potency,[1],inactive
same,Potency,[2],inactive
COc1cc(N)c(Cl)cc1C(=O)NC[C@@H]1CCN2CCC[C@@H]12,Potency,[1],inactive
same,Potency,[2],inactive
CN(C)C(=O)NC1CCC(CCN2CCN(c3cccc(Cl)c3Cl)CC2)CC1 (stereo not given),"activity change, negative = inhibition",[1],13.9% [at 19.1 µM]
same,outcome,[2],inactive [at 10.7 µM]
C[C@@H]1C[C@H]2O[C@@H]2/C=C\C=C\C(=O)Cc2c(Cl)c(O)cc(O)c2C(=O)O1,Potency,[1],inactive
same,Potency,[2],inactive
CC1OC(OC2C(C)OC(OC3C(O)C(CO)OC(O[C@H]4CC[C@@]5(C)C(CC[C@]6(C)C5CC=C5C7[C@@H](C)[C@H](C)CC[C@]7(C(=O)O)CC[C@]56C(=O)O)C4(C)C)C3O)C(O)C2O)C(O)C(O)C1O (stereo not given in full),Potency,[1],inactive
same,Potency,[2],inactive
CC1CCC2(C=O)C(CO)=CCCC2C1(C)CC(=O)O (stereo not given),Potency,[1],11.2 µM (active)
same,Potency,[2],12.6 µM (active)
CC/C=C\[C@H](O)[C@H](O)C1=C(C)C(=O)[C@]2(O1)C(=O)N[C@@](OC)(C(=O)c1ccccc1)[C@@H]2O,Potency,[1],inactive
same,Potency,[2],inactive
NC(=O)c1cccc2cn(-c3ccc(C4CCCNC4)cc3)nc12 (stereo not given),Potency,[1],inactive
same,Potency,[2],inactive
CN1CCc2nc(C(=O)N[C@@H]3C[C@@H](C(=O)N(C)C)CC[C@@H]3NC(=O)C(=O)Nc3ccc(Cl)cn3)sc2C1,Potency,[1],inactive
same,Potency,[2],inactive
O=C(O)c1ccc(OC2OC(CO)C(O)C(O)C2O)cc1 (stereo not given),Potency,[1],inactive
same,Potency,[2],inactive
CO/N=C(/C(=O)N[C@@H]1C(=O)N2C(C(=O)O)=C(Cn3ccc(=N)n3CCO)CS[C@H]12)c1csc(N)n1,Potency,[1],inactive
same,Potency,[2],inactive
CCNC(=O)Nc1ncc(-c2cc(-c3c(C)cc(OC)cc3C)nc(-c3cnccn3)n2)s1,Potency,[1],inactive
same,Potency,[2],inactive
CCC(C)C1NC(=O)C2CCCN2C(=O)C(NC(C)=O)C(C)OC(=O)C(Cc2ccc(OC)cc2)N(C)C(=O)C2CCCN2C(=O)C(C(C)C)NC1=O (stereo not given) (Ac-TPIVP[NMeY](Me); ester 1-C; configuration not given here),Potency,[1],inactive
same,Potency,[2],inactive
C=CC(C)(O)CC/C=C(\C)C(=O)OC1C(O)C(CO)OC(OC(=O)C23CCC(C)(C)CC2C2=CCC4C5(C)CCC(OC6OC(COC7OCC(OC(C)=O)C(O)C7OC7OC(COC(C)=O)C(O)C(O)C7O)C(O)C(O)C6O)C(C)(C)C5CCC4(C)C2(C)C(O)C3O)C1OC1OCC(OC2OCC(O)C(OC3OCC(O)C(O)C3O)C2O)C(O)C1O (stereo not given),"activity change, negative = inhibition",[1],18.4% [at 19.1 µM]
same,"activity change, negative = inhibition",[2],18.5% [at 10.7 µM]
CN(C)CCCCC(=O)Nc1ccc(NC(=S)NC(=O)c2ccc(C(C)(C)C)cc2)cc1,Potency,[1],inactive
same,Potency,[2],inactive
COC(=O)/C=C/C12COC(C)(C)C1C(O)C(OC(C)=O)C1(C)C2CCC2(C)C(c3ccoc3)OC(=O)C3OC321 (stereo not given),Potency,[1],inactive
same,Potency,[2],inactive
Cc1nc2sc(C(=O)NCc3ccncc3)c(N)c2c(C)c1Cl,Potency,[1],inactive
same,Potency,[2],inactive
COc1cc(C(=O)OC[C@@]2(O)CO[C@@H](O[C@H]3[C@H](Oc4ccc(C(=O)O)cc4OC)O[C@H](CO)[C@@H](O)[C@@H]3O)[C@@H]2O)ccc1O,Potency,[1],inactive
same,Potency,[2],inactive
Cc1cc(C(=O)Nc2cccc(C(=O)Nc3cccc(C(F)(F)F)c3)c2)on1,Potency,[1],inactive
same,Potency,[2],inactive
CC(C)C[C@H](CC(=O)NO)C(=O)N[C@@H](Cc1ccc2ccccc2c1)C(=O)N[C@@H](C)C(=O)NCCN,Potency,[1],inactive
same,Potency,[2],inactive
CCOCc1nc2c(N)nc3ccccc3c2n1CC(C)(C)O,Potency,[1],inactive
same,Potency,[2],inactive
O=C(O)[C@@H]1C[C@H]2C[C@@H](CCc3nn[nH]n3)CC[C@H]2CN1,Potency,[1],inactive
same,Potency,[2],inactive
CC1=CC(=O)C2C(C)(C)CCC[C@]2(C)[C@H]1CO (stereo not given in full),Potency,[1],inactive
same,Potency,[2],inactive
CCO[C@@H]1OC(=O)C[C@@H]1NC(=O)[C@@H]1CCCN1C(=O)[C@@H](NC(=O)c1ccc(N)c(Cl)c1)C(C)(C)C,Potency,[1],inactive
same,Potency,[2],inactive
CC[C@H](NC(=O)[C@H](CS(=O)(=O)CC1CC1)N[C@@H](c1ccc(F)cc1)C(F)(F)F)C(=O)C(=O)NC1CC1,Potency,[1],inactive
same,Potency,[2],inactive
CCC1=CC2CN(C1)Cc1c([nH]c3ccccc13)[C@@](C(=O)OC)(c1cc3c(cc1OC)N(C)[C@H]1[C@@](O)(C(=O)OC)[C@H](OC(C)=O)[C@]4(CC)C=CCN5CC[C@]31[C@@H]54)C2 (stereo not given in full),Potency,[1],inactive
same,Potency,[2],inactive
O=C(NCc1cccc(O)c1)Nc1nc(-c2ccncc2)cs1,Potency,[1],inactive
same,Potency,[2],inactive
CC1(C)CC2C(O)c3cocc3CC(C)(O)C2C1 (stereo not given),Potency,[1],inactive
same,Potency,[2],inactive
CC(=O)O[C@@H](CO[C@@H]1O[C@H](CO)[C@H](O)[C@H](O)[C@H]1O)[C@]1(C)C=C2CC[C@@H]3C(C)(C)[C@@H](O)CC[C@@]3(C)[C@@H]2CC1,Potency,[1],inactive
same,Potency,[2],inactive
Cc1cc(Nc2cc(N3CCN(C)CC3)nc(/C=C/c3ccccc3)n2)n[nH]1,Potency,[1],inactive
same,Potency,[2],inactive
COc1cc2nc(N3CCC(N4CCCCC4)CC3)nc(NC3CCCCCC3)c2cc1OC,Potency,[1],inactive
same,Potency,[2],inactive
COc1cc(O)cc(C)c1C(=O)O[C@@H]1[C@H](O)[C@@H](CO)O[C@H]1n1ccc(=O)[nH]c1=O,Potency,[1],inactive
same,Potency,[2],inactive
C=CC(C)(C)C12C=C(OC)C(=O)N3C(C(C)C)C(=O)NC31N(OC)c1ccccc12 (stereo not given),Potency,[1],inactive
same,Potency,[2],inactive
CC(C)C(CO)Nc1nc(Nc2cc(N)cc(Cl)c2)c2ncn(C(C)C)c2n1 (stereo not given),Potency,[1],inactive
same,Potency,[2],inactive
O=C(Nc1nc2ccccc2n1CCc1ccccc1)c1ccccc1,Potency,[1],inactive
same,Potency,[2],inactive
